# Compounds with a hit are over-represented: about 5.7% of the library has one in this group of screens.
# ATXN2 expr inh: reduces ATXN2 reporter expression in HEK-293 cells | HEK-293 ATXN2-luciferase reporter, luminescence, 24 h | Potency, µM (highest dose often 57 µM), for the others: top-dose activity change, negative = inhibition, usual class: inhibitors | 360,000 tested, 0.72% active; further: potency means the concentration at half of the fitted maximal effect; on the % scale 0 is the no-effect control and ±100 the full control effect; nearly all actives have a fitted effect of over 55% in size
#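 ATXN2-luciferase reporter cells (luciferase flanked by upstream and downstream ATXN2 gene portions) were treated 24 h at 37 °C with compounds at up to 57 uM. SteadyGlo luminescence gave expression; GF-AFC fluorescence gave viability.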
# IL-1B inflam inh: inflammasome signaling inhibition, IL-1 beta readout; THP-1 LPS/ATP IL-1B secretion, AlphaLISA, 16 h; active compounds read low; activity change, % at 57.5 µM; 360,000 tested, 4.7% active; in the data active means activity change below about -50%; inconclusive means mostly about -30% to -49%; further: on the % scale 0 is the no-effect control and ±100 the full control effect
#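 THP-1 cells pretreated 1 hr with compounds (up to 57.5 uM final), then stimulated with LPS (250 ng/mL final) plus ATP (1.25 mM final); secreted IL-1B measured by AlphaLISA after 16 hr, decreased signal indicating inhibition.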
# TGFb SMAD3 inh: TGF-b pathway inhibition; HepG2 CAGA-GFP TGF-b/SMAD3 reporter, GFP fluorescence, 18 h; TGF-beta stimulated, 500 pg/mL final; Potency, µM (doses to about 46.1 µM), for the others: at the highest dose activity, negative = inhibition, most hits filed as inhibitors; 410,000 tested, 1.2% active; AID 588855; further: potency means the concentration at half of the fitted maximal effect; on the % scale 0 is the no-effect control and ±100 the full control effect; nearly all actives have a fitted effect of over 65% in size
#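 Per well, imaged GFP fluorescence of HEPG2 CAGA-GFP cells gives the signal; cells get compound, then TGF-beta (500 pg/mL final), 18 h at 37 degrees C; %Activity versus -TGF-beta and +DMSO controls.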
# HepG2 tox: counter-screen for TGF-b inhibitors: cytotoxicity in HepG2 cells; 410,000 tested, 0.76% active; HepG2 CAGA-GFP viability, ATP luminescence, 18 h; Potency, µM (series often up to 46.1 µM), without a hit: top-dose activity change, negative = cytotoxicity, hits mostly cytotoxic; further: potency means the concentration at half of the fitted maximal effect
#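 HepG2 CAGA-GFP cells (1000/well, DMEM with 1% FBS) received compound, then TGF-beta at 500 pg/mL final, and were incubated 18 hours at 37 degrees C. Viability was read by CellTiter-Glo luminescence. Media-only wells were set as complete cell-killing and DMSO as no toxicity.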
# ATXN viability: cell viability loss in ATXN counter-screen; S2 cells (HEK-293 line with an ATXN2-luciferase reporter) viability, CellTiter-Fluor protease fluorescence, 24 h; Potency, µM (top dose mostly 56.7 µM), hits mostly cytotoxic; 400,000 tested, 0.49% active; AID 651635; further: potency means the concentration at half of the fitted maximal effect; nearly all actives have a fitted effect of over 40% in size
# An asterisk follows results filed as active; i = inactive; ? = inconclusive; · = no result shown; ! = a repeat was not active; [ ] = another dose, or the depositor's remark. Unless noted, the call rests on the fitted dose curve; in most records, active means well fitted curve in the direction sought with a large enough effect; inconclusive means small, poorly fitted or top-dose-only effect, or another doubt; inactive means no such curve, though single readings can be large; an effect the other way counts as inactive or inconclusive.
SMILES,ATXN2 expr inh,IL-1B inflam inh,TGFb SMAD3 inh,HepG2 tox,ATXN viability
CC(NCc1cccc(OCc2ccccc2)c1)C(O)c1ccccc1 (stereo unspecified),·,?,?,-91%,·
CCS(=O)(=O)N1N=C(c2cccs2)CC1c1cc2cc(C)ccc2nc1Cl (stereo unspecified),·,-53*,4%,10%,i
CCN(CC)S(=O)(=O)c1ccc(Cl)c(NC(=S)NC(=O)C2CCCC2)c1,?,?,?,-35%,i
C/C(=N\Nc1nc2ccccc2s1)c1cccs1,-29%,-83*,?,-25%,i
CCCCN1CC(c2nc3ccccc3n2CCCCOc2ccc(C)c(C)c2)CC1=O (stereo unspecified),?,·,11µM*,-103%,·
CCc1cc(-c2nc(N)ncc2-c2ccc(Br)cc2)c(O)cc1OC,-15%,37,?,22µM*,i
O=C(Nc1ccc(N=Nc2ccccc2)cc1)c1ccccc1Cl,16%,-67*,-27%,-42%,i
CCOc1ccc(-c2nc(N)ncc2Oc2cccc(OC)c2)c(O)c1,-4%,?,-7%,-45%,i
Cc1cc(N2CCN(C)CC2)nc2ccc(NC(=S)N3CCN(c4cccc(Cl)c4)CC3)cc12,-23%,19,0%,5%,i
O=C1[C@H](Cc2ccccc2)NCCCC[C@H](c2ccc(Cl)cc2)N1Cc1ccc(Cl)cc1,-21%,?,?,-20%,?
O=C(c1ccc(SCc2ccco2)c([N+](=O)[O-])c1)N1CCOCC1,6%,-5,-15%,-69%,i
CC1CCC(C(C)C)C(OC(=O)COC(=O)c2cc(O)ccc2N)C1 (stereo unspecified),-38%,-80*,?,-100%,?
CCOC(=O)C1(Cc2cccc(OC)c2)CCN(Cc2cccn2-c2ccccn2)CC1,0%,-12,3.2µM*,2%,i
O=C(c1cnn(-c2nccc(-c3ccco3)n2)c1C1CC1)N1CCCCC1c1cccnc1 (stereo unspecified),·,·,·,·,i
O=S(=O)(/N=C(/Nc1ccc(Cl)c(S(=O)(=O)Nc2ccccc2Cl)c1)c1ccc(F)cc1)c1ccccc1,?,-75*!,?,8%,i
c1cc2[nH]snc2c2nc(C3CC3)nc12,1%,-86*,?,-61%,?
Oc1ccc(-c2csc(Nc3ncccn3)n2)c(O)c1,35%,-21,-20%,-4%,i
CN1CCN(C2Cc3cc(Cl)ccc3Sc3cc(F)ccc32)CC1 (stereo unspecified),?,-94*,?,-99%,?
COc1ccc(CNc2nn3c(-c4cccc(C(=O)N(C)C)c4)cnc3s2)cc1,-14%,?,?,-38%,?
N#CCSc1nnc(COc2cccc3ccccc23)n1-c1ccccc1,?,-68*,?,-32%,?
C=CCNc1ncnc2c1[nH]c1ccccc12,-20%,-54*,-5%,0%,i
COC(=O)c1nnn(CC(=O)Nc2c(C)cccc2C)c1N,1%,·,0%,-11%,i
CCCCCOc1ccc(C(=O)N(Cc2ccccc2)C2CCS(=O)(=O)C2)cc1 (stereo unspecified),·,·,?,-43%,·
Cc1cccc(OCCCCn2c(C3CC(=O)N(c4ccc(C)cc4C)C3)nc3ccccc32)c1 (stereo unspecified),?,·,10µM*,-109%,?
CCOC(=O)C(=O)/C(C#N)=C/Nc1ccccc1,1%,5,-6%,5%,i
SMILES,ATXN2 expr inh,IL-1B inflam inh,TGFb SMAD3 inh,HepG2 tox,ATXN viability
Cc1cccc(-c2noc(CN(C(=O)COc3ccc(C(C)C)cc3)C(C)C)n2)c1,?,·,?,-34%,?
CC1CCc2c(C(=O)NCc3ccco3)csc2C1 (stereo unspecified),1%,-79*,?,-5%,i
CCc1nc2ccc(C(=O)Nc3cccc(NS(C)(=O)=O)c3)cn2c1N(C)CCCc1ccccc1,?,-17,?,-7%,i
Cc1ccc2nc(-c3ccccc3)cn2c1,5µM*,0,-6%,-61%,i
CCCCN(CC)CCNC(=O)c1cc2c(=O)n(C)c3ccccc3c2n1C,?,-80*,-2%,-27%,?
CC(OCCN1CCCC1)(c1ccc(F)cc1)c1ccc(F)cc1,-30%,-59*,-27%,-30%,i
COc1cccc(CC2(CO)CCN(Cc3ccc4cccc(F)c4n3)CC2)c1,-15%,-71*,-5%,-28%,i
CC(C)N(c1ccccc1)c1ccc(NC(=O)[C@@H]2O[C@H](CO)[C@H](O)[C@H](O)[C@H]2O)cc1,-7%,22,0%,6%,i
CCOC(=O)c1cc(-c2ccc(OC)cc2)n(CCC(=O)NC2CCCCC2)c1C,·,·,?,-16%,·
O=C(Nc1nc2ccccc2s1)c1cc(-c2ccccc2)nn1-c1ccccc1,67%,-14,-10%,1%,i
CC12CC(NC(=O)N1c1cccc(C(=O)Nc3ncn[nH]3)c1)c1ccccc1O2 (stereo unspecified),4%,-68*,-19%,3%,i
COc1cc(C)c(NC(C)C(=O)c2c(C)[nH]c3ccccc23)cc1OC (stereo unspecified),·,·,26%,5%,·
COc1ccc(-c2nc(NCCN(C)C)nc3ccsc23)c(C)c1,7%,-53*,8%,-42%,i
Cc1ccc(Cc2c(C3CCCCC3)nc3ccc(Br)cn23)cc1,-26%,8,?,-13%,?
Cc1nc2c(-c3ccccc3)c(C)nn2c(C)c1CCC(=O)N1CCN(c2ccc(F)cc2)CC1,9%,·,?,0%,i
CC(C)(C)c1ccc(C(=O)N2CCCC2c2cccs2)cc1 (stereo unspecified),7%,-99*,?,-18%,i
CC1CC(=O)C2=C(C1)Nc1ccccc1N=C2 (stereo unspecified),5%,-15,-1%,6%,i
Cc1cccc(Nc2nc(-c3ccccc3)nc3ccccc23)c1,-33%,·,?,-52%,i
COC(=O)c1ccc(OCC2c3cc(OC)c(OC)cc3CCN2C(=O)c2ccccc2F)cc1 (stereo unspecified),-23%,·,-22%,-26%,i
Nc1ccc2c(c1)C(=O)c1ccccc1C2=O,28%,-3,-14%,12%,?
O=C(c1ccco1)N1CCN(CCCCN2C(=O)c3ccccc3C2=O)CC1,2%,-69*,-3%,-29%,i
COc1ccc(-c2nnc(Sc3nc4ccccc4o3)c3ccccc23)cc1,-3%,-101*,13µM*,13µM*,i
Oc1cc2cc(-c3csc(-c4ccc(F)cc4)n3)cc3c2n1CCC3,·,·,4%,-41%,·

# From PubChem
